65 compounds from PubChem BioAssay AID2417 (National Center for Advancing Translational Sciences (NCATS), 2010) can be followed below.

Screen size: about 140,000 compounds; about 4,300 (3.1%) were called active. Another 21% or so got no clear call; they are omitted. What follows is part of a selection rich in actives, with near analogues and random picks from the rest. A number with no mark means an inactive call.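 Rule for the calls: active = readout at or below -70, meaning at least 70% loss of cells showing the perinucleolar compartment, a nuclear body marking cancer cells; inconclusive = readout between -30 and a set limit; inactive = the rest.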

The experiment can be described thus: High Content Assay for Compounds that inhibit the Assembly of the Perinucleolar Compartment.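 Note: plate controls were DMSO wells for no effect and camptothecin positive control wells for full effect.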 The conditions noted are these: PC3M PTB-GFP, PNC prevalence imaging, 16 h; at 10 µM; hits give low values. The source says:
High Content Assay for Compounds that inhibit the Assembly of the Perinucleolar Compartment NIH Chemical Genomics Center [NCGC] NIH Molecular Libraries Probe Centers Network [MLPCN] MLPCN Grant: MH082371-01A2 Assay Submitter (PI): Sui Huang, Northwestern University, Feinberg School of Medicine, Cell and Molecular Biology, Chicago, Illinois. The perinucleolar compartment (PNC) is a non-membrane-bound nuclear subdomain that is associated with but structurally distinct from the nucleolus. The PNC is a heritable trait, in which the number of PNCs per cell in daughter cells often mimics that of their mother cells. The PNC is heterogeneous in shape, is stable through interphase, disassembles during mitosis, and reassembles in early G1. The PNC is concentrated with newly synthesized RNA polymerase III (pol III) RNAs (MRP RNA, RNAse P H1 RNA, hY RNAs[hY1, 2, 5], Alu RNA, and SRP [7SL] RNA) and RNA binding proteins (nucleolin, PTB, CUG-BP, KSRP, Raver1, Raver2, and Rod). […] Extensive in vitro studies have shown that the PNC is unique to tumor cells and preferentially forms in tumor cells derived from solid tissues. Examination of cancer cell lines from various origins and malignant capacities has shown that PNC prevalence correlates with the malignancy of tumors and has the potential to be developed as a pan-cancer prognostic marker. […] Although the PNC is associated with a DNA locus and a handful of components have been identified, much remains to be investigated regarding the structure and function of the PNC and its mechanistic link to cancer. We have previously shown that PNC prevalence reduction is a valid strategy to identify compounds that can be used to study the structure and function of the PNC. It is necessary, however, to create a screening platform that is able to test a large number of compounds in an automated fashion. Here we report the development and robustness of an automated whole-cell phenotypic image-based screening assay that is capable of identifying such compounds.
PNC High Content Imaging Assay Procedure: 1. Cells at a density of 75-90% confluency in T175 flasks were harvested using 7 ml TrypLE Express cell dissociation reagent. After dissociation (5 minutes room temperature incubation) 10 ml of complete media was added to the TrypLE/cell suspension. The liquid was transferred to a 50 ml Conical tube and cells were pelleted at 1000 RPM for 5 min. Supernatant was removed and cells were resuspended to a final density of 150-200 cells/ul in complete media. 2. Cells were plated in 5 ul volume (750-1000 cells/well) into 1536 well Black uclear Aurora Low Base plates and allowed to recover and adhere at 37 C in a humidified 5% CO2 incubator for 4 hours. 3. After 4 hour incubation, compound libraries (23 nl of […] in columns 5-48) were transferred to the plates in duplicate using a 1536 well pintool. Camptothecin positive control (59 uM final) was added to column 2 and 1:3 dilutions of camptothecin was added to column 3. DMSO negative controls were present in columns 1 and 4. 4. After a 16 hour incubation in the 37 C incubator, cells were fixed by the addition of 4 ul of 6% EM grade paraformaldehyde (containing 0.1% triton X 100) directly to the cells. The plates were incubated at room temperature for 20 minutes. The liquid was removed using a 32 channel Kalypsys aspirator and the fixed cells were washed twice with 5 ul PBS followed by a final addition of 5 ul PBS containing 1 ug/ml Hoechst 33342. 5. Fixed plates were sealed and sotred at 4C until imaged. 6. Plates were imaged on an InCell 1000 automated microscope using a 20 x objective, a standard FITC filter set, no camera binning, and an exposure time of ~100-150 msec/well. 7. Data analysis. PNC prevalence was determined using the Multitarget analysis module from InCell Workstation software (V3.5 ) and analysis was run on a quad core workstation using the Incell Developer Toolbox (V1.7). […]
For `Cc1cccc(OCCNC(=S)NC(=O)c2cccnc2)c1`, the activity change (PNC), negative = inhibition is 17.2%.

For `Clc1cccc(CN2COc3c(cc(Cl)c4cccnc34)C2)c1`, the activity change (PNC), negative = inhibition is -27.1%. Turning to `CCOC(=O)NC(=O)C(=CNc1cccc(OC)c1)C(=O)NC(=O)OCC`, the activity change (PNC), negative = inhibition is 45.4%. Turning to `CC(=O)c1c(Nc2ccccc2)sc(C(=O)c2ccccc2)c1C`, the activity change (PNC), negative = inhibition is 73.7%. Under `C=CCNC(=O)c1ccccc1NC(=O)c1ccc(Cl)c(S(=O)(=O)Nc2cccc(C)c2C)c1` stands -8.83%.

Consider `C/C(CC(=O)Nc1ccc(Cl)cc1)=N\NC(=O)C(=O)NCCO`, for which the activity change (PNC), negative = inhibition is -81.9% (active).

In the case of `CCOC(=O)C1CCN(Cc2coc3ccc(Cl)cc3c2=O)CC1`, the activity change (PNC), negative = inhibition is -80.9% (active). As to `CCC(C(=O)OCC(=O)Nc1ccc(C(=O)Nc2ccc(OC)cc2)cc1)c1ccccc1` (stereo not given), the activity change (PNC), negative = inhibition is 12.6%. With `O=C(O)CCC(=O)Nc1ccc(N2CCOCC2)cc1`, the activity change (PNC), negative = inhibition is -23.8%.

For `CC(C)CNC(=O)c1cc(-c2ccc(Br)cc2)on1`, the activity change (PNC), negative = inhibition is -2.59%. Under `COc1ccccc1N1CCN(C(=O)c2c(-c3c(Cl)cccc3Cl)noc2C)CC1` stands -86.9% (active); under `Cc1cc([N+](=O)[O-])nn1CC(=O)Nc1ccc(Cc2ccncc2)cc1`, -5.96%.

Regarding `OC(COCC1COc2ccccc2O1)CN1CCN(c2ccc(F)cc2)CC1` (stereo not given), the activity change (PNC), negative = inhibition is -2.15%. With `CCNc1ccc(C(=O)OCC(=O)N2c3ccccc3NC(=O)C2(C)C)cc1[N+](=O)[O-]` the figure was -112% (active); with `O=C1CC(NNc2ccccc2)C(=O)N1c1cccc(Cl)c1` (stereo not given), 44.7%; with `CCCCOc1ccc(NC(=O)[C@@H]2CCCN2C(=O)C2CCN(S(=O)(=O)c3ccc(C)cc3)CC2)cc1`, 7.21%. Regarding `COc1ccc(OC)c(NC(=O)Cn2c(=O)oc3ccccc32)c1`, the activity change (PNC), negative = inhibition is 0.891%. For the compound `CCOC(=O)Cc1csc(SCC(=O)NC(C)C23CC4CC(CC(C4)C2)C3)n1` (stereo not given), the activity change (PNC), negative = inhibition is 20%. As for `Cc1nnc(NC(=O)/C=C/c2ccco2)s1`, the activity change (PNC), negative = inhibition was -22.5%. With `CCOc1ccc(OCC)c(-c2c(=O)n(OCc3ccc(Cl)cc3)c3ccccc3[n+]2[O-])c1` the figure was 60.4%; with `Cc1cnc(C(=O)OCC(=O)Nc2ccc(Cl)cc2Cl)cn1`, 261%; with `COc1ccc(C(=O)COC(=O)c2ccc3ccccc3n2)cc1`, -89.8% (active).

Take `Cc1cc(Nc2ccccc2)n(CCC#N)n1`: the activity change (PNC), negative = inhibition was -16.1%. With `CN(c1ccccc1)c1nc(N)c([N+](=O)[O-])c(NCc2ccco2)n1`, the activity change (PNC), negative = inhibition was 22%. `COc1ccccc1N1CCN(CCCCOc2ccc(F)cc2)CC1`: the activity change (PNC), negative = inhibition was 11%. With `CN(C)CCNC(=O)Nc1cccc(Cl)c1Cl` the figure was 17.8%. As to `O=C(Nc1cccc2ccccc12)N1CCN(Cc2ccc3c(c2)OCO3)CC1`, the activity change (PNC), negative = inhibition is -95.4% (active). On to `Cc1ccc(NC(=O)c2sccc2C)cc1[N+](=O)[O-]`, for which the activity change (PNC), negative = inhibition was -105% (active). Take `Cc1ccc(S(=O)(=O)N2CCC(C(=O)N[C@@H](C)C(=O)NCc3ccco3)CC2)cc1`: the activity change (PNC), negative = inhibition is 61.1%. In the case of `COc1cc2c(cc1OC)CN(C(=O)c1ccc(S(=O)(=O)N3CCCCCC3)cc1)CC2`, the activity change (PNC), negative = inhibition was -8.24%. `N/C(=N\OC(=O)CC1CCCCC1)c1ccccc1`: the activity change (PNC), negative = inhibition was -25.3%. For the compound `COc1ccc(-c2noc(-c3cccc(OC)c3OC)n2)cc1OC`, the activity change (PNC), negative = inhibition is 7.54%. Consider `CCCCCC(=O)Nc1ccc(S(=O)(=O)Nc2ccc(Cl)nn2)cc1`, for which the activity change (PNC), negative = inhibition was 31.2%. Under `COc1ccc(NC(=O)CN(Cc2ccccc2)S(C)(=O)=O)cc1OC` stands -0.222%; under `O=C(O)CSCC(=O)Nc1cccc(C(F)(F)F)c1`, -17.2%.

With `CC(C)OCCCNC(=O)c1cc(Sc2ccc(F)cc2)nc2ccccc12`, the activity change (PNC), negative = inhibition was -1.71%.

`N#C/C(=C/c1ccc(N2CCCCC2)o1)C(=O)NCCc1c[nH]c2ccccc12`: the activity change (PNC), negative = inhibition is -86.8% (active). For the compound `CCc1nc(N2CCN(c3nc(C)cc(C)n3)CC2)c2oc3ccccc3c2n1`, the activity change (PNC), negative = inhibition is -21.5%. On to `CCOCc1nnc(NC(=O)CSc2ccc(C)cc2)s1`, for which the activity change (PNC), negative = inhibition is -89.8% (active).

In the case of `Cc1ccc(CN2CCN(/N=C/c3cccnc3)CC2)c(C)c1`, the activity change (PNC), negative = inhibition was -5.48%. For `O=C(CSc1nnc(SCc2ccc(Cl)cc2)s1)N/N=C/c1ccccc1Cl`, the activity change (PNC), negative = inhibition is -24.9%. Consider `C=CCn1c(SCc2c(C(=O)OC)sc(N)c2C(=O)OC)nnc1-c1ccc(Cl)cc1`, for which the activity change (PNC), negative = inhibition was 7.94%. With `O=C(COC(=O)c1c2c(nc3ccccc13)/C(=C\c1cccs1)CCC2)Nc1ccccc1Cl` the figure was -25.2%; with `Cc1ccc(Cc2cnc(N)s2)o1`, -17.8%. In the case of `O=C(NNC(=S)NCc1ccccc1)c1ccc(OC(F)F)cc1`, the activity change (PNC), negative = inhibition is -4.88%.

Take `Fc1ccc2c(c1)C(c1cccnc1)=NNC(c1cccs1)=N2`: the activity change (PNC), negative = inhibition is 17.9%. For `CC(=O)c1c(O)cc2n(c1=O)-c1ccc(Cl)cc1C2(C)C`, the activity change (PNC), negative = inhibition was -2.74%. On to `O=C(Nc1ccc(N2C(=O)c3cccc4cccc(c34)C2=O)cc1)c1ccc(N2CCCCC2)c([N+](=O)[O-])c1`, for which the activity change (PNC), negative = inhibition was 12%. With `O=C(c1ccc(Cl)c(Cl)c1)N1CCCC1` the figure was 50.1%; with `Cc1cc(Cl)c(S(=O)(=O)Nc2ccc3c(c2)OCCO3)cc1OCC(N)=O`, -121% (active); with `CCOC(=O)C1CCN(c2ncnc3c2oc2ccc(Br)cc23)CC1`, 11.1%. As to `Cc1ccc(-n2[nH]c(C)c(/C=N/NC(=O)c3cccc([N+](=O)[O-])c3)c2=O)cc1C`, the activity change (PNC), negative = inhibition is 3.84%. On to `O=C(Cc1cc(=O)[nH][nH]1)N/N=C/c1ccccc1[N+](=O)[O-]`, for which the activity change (PNC), negative = inhibition is -21.2%. As to `N#Cc1c(NC(=O)CCCN2C(=O)c3ccccc3C2=O)oc(-c2ccccc2)c1-c1ccccc1`, the activity change (PNC), negative = inhibition was -11.2%.

With `CNc1nc(SC)nc(N(C#N)CC(=O)OC)n1`, the activity change (PNC), negative = inhibition is -100% (active). Take `COc1cc(C2C(C(=O)Nc3ccccc3OC)=C(C)Nc3ncnn32)ccc1O` (stereo not given): the activity change (PNC), negative = inhibition is 17.6%. Consider `Cc1cc(C)c2c(c1)cc(C)c1nnc(SCC(=O)Nc3cc(C)on3)n12`, for which the activity change (PNC), negative = inhibition is -88.4% (active).

Turning to `CC(C)C1C2=C(CC(C)(C)CC2=O)ON1c1ccccc1` (stereo not given), the activity change (PNC), negative = inhibition is -90.5% (active). With `COc1ccc(S(=O)(=O)N2CCN(C(=O)c3cccs3)CC2)cc1OC`, the activity change (PNC), negative = inhibition was -15.3%. With `CN1CCCC(OC(=O)COc2ccc(Br)cc2)C1` (stereo not given), the activity change (PNC), negative = inhibition is -86.4% (active).

Take `Cc1ccc(NC(=O)CSCC(=O)NC2CCCCC2)cc1`: the activity change (PNC), negative = inhibition was 13.8%. Under `COc1cc(C2C(N3C(=O)c4ccccc4C3=O)C(=O)N2c2ccc(C)c(C)c2)cc(OC)c1OC` (stereo not given) stands 31.7%; under `CC(CC(=O)N1CCN(c2ccccc2)CC1)c1ccccc1` (stereo not given), -11.1%. With `O=C(CCN1C(=O)C2C3C=CC(C3)C2C1=O)Nc1ccccc1F` (stereo not given), the activity change (PNC), negative = inhibition is 25%.

For the compound `CSc1cccc(NC(=O)CSc2ccccc2)c1`, the activity change (PNC), negative = inhibition is 1.35%.
